Results from PubChem BioAssay (NCI).
The panel holds about 83,000 compounds, 20% with a hit somewhere; the sample as a whole holds those more often.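 Method: cells in 96-well plates; compound added at one concentration; 48 h incubation; percent growth measured; values under 10 scored active.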 Unmarked numbers belong to inactive results. Active and inactive are the calls of the source.

System: HL-60(TB) leukemia
Experiment: NCI-60 one-dose screen, 48 h (100 = growth as untreated, 0 = no growth, -100 = all killed)
Conditions: 10 µM unless noted

SMILES | growth
N#CC1(C#N)C2=C(CCCC2)NC(c2c(F)cccc2Cl)C1(C#N)C#N (centres undefined) | 6.9% (active)
C=C1C[C@@]2(C)C(CC[C@]3(C)C2CC=C2C4CC(C)(C)C[C@@H](OC(=O)/C(C)=C\C)[C@]4(C(=O)O)CC[C@]23C)C(C)(C)C1=O (some centres undefined) | -32.4% (active)
CC(=O)O[C@@H]1/C=C/C(=O)N[C@@H](C)CCC/C=C/[C@@H]2CCC[C@H]21 | 99.8%
COc1cc(OC)c2cc(C(=O)c3ccc(C#N)cc3)c(=O)oc2c1 | 97.4%
CNc1ccc(Nc2ccc(S(=O)(=O)O)cc2)c2c1C(=O)c1ccccc1C2=O | 120%
C[C@]12CC[C@@H]3c4ccc(O)cc4CC[C@H]3[C@@H]1CC[C@@H]2NS(=O)(=O)c1ccc(C(F)(F)F)cc1 | 19.5%
O=S1(=O)NCCCN1CCNc1nccc(-c2c(-c3cccc(O)c3)nc3sccn23)n1 | 73.3%
CCCC(=O)NNc1[nH]c(-c2ccc(OC)cc2)cc1C(=O)OCC | -27.7% (active)
CC1CN(C(C)C)C(=S)N(c2ccccc2)C1=O (centres undefined) | 113%
CCCCN(CCCC)c1cc(C(=O)CCCCCN)c2ccccc2n1 | -67.9% (active)
C=C1C(=O)O[C@H]2[C@H]1CC/C(CNS(=O)(=O)c1cccc3ccccc13)=C\CC[C@@]1(C)O[C@@H]21 | -31.9% (active)
O=C1Nc2ccc(Cl)cc2/C1=C/c1cccs1 | 98%
CC(C(=O)O)n1c(O)c(C=Nc2cccnc2)sc1=S (centres undefined) | 82.3%
CCCCCCCCN(CCCCCCCC)CC(O)c1ccc(Cl)c(C)c1Cl (centres undefined) | 106%
